# Test results taken from PubChem BioAssay (NCATS).
# Records with an inconclusive call do not appear. Where a call stands in place of a potency, no number is given. The source made the active and inactive calls. Calls follow the shape of the dose curve; as a rule, active = well fitted curve in the direction sought with a large enough effect; inconclusive = small, poorly fitted or top-dose-only effect, or another doubt; inactive = no such curve, though single readings can be large; an effect the other way counts as inactive or inconclusive.
# Tests used:
# [1] = Quantitative High-Throughput drug screen in 47 multiple myeloma cell lines against the NCATS MIPE library collection: FR4_PLB cell viability assay (AID 1918924; also: nearly all actives have a fitted effect of over 35% in size)
# Method in brief: (§1)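 Myeloma cells (500 per well) were exposed to MIPE 4.0 compounds by pin transfer and incubated 48 hours at 37C, 5% CO2. Viability was read as ATP by CellTiter-Glo luminescence, normalised to DMSO (100%) and media-only (0%) wells.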
# [2] = Quantitative High-Throughput drug screen in 47 multiple myeloma cell lines against the NCATS MIPE library collection: Delta47_JCRB cell viability assay (AID 1918925; also: nearly all actives have a fitted effect of over 45% in size)
# Method in brief: (§2)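 qHTS of the MIPE 4.0 collection: 500 myeloma cells/well, 48 h drug exposure at 37C in 5% CO2, then CellTiter-Glo for 5 min at room temperature before luminescence reading.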
# [3] = Quantitative High-Throughput drug screen in 47 multiple myeloma cell lines against the NCATS MIPE library collection: EJM_DSMZ cell viability assay (AID 1918926; also: nearly all actives have a fitted effect of over 30% in size)
# Method in brief: as §2
# [4] = Quantitative High-Throughput drug screen in 47 multiple myeloma cell lines against the NCATS MIPE library collection: ARP1_JJKsccF8 cell viability assay (AID 1918928; also: nearly all actives have a fitted effect of over 40% in size)
# Method in brief: (§3)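 Viability screen: myeloma cells (500/well) incubated 48 h at 37 °C, humidified 5% CO2, with pinned library compounds; CellTiter-Glo added, luminescence read; DMSO wells set 100%, medium-only wells 0%.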
# [5] = Quantitative High-Throughput drug screen in 47 multiple myeloma cell lines against the NCATS MIPE library collection: ARD_JJKsccE7 cell viability assay (AID 1918929)
# Method in brief: as §2
# [6] = Quantitative High-Throughput drug screen in 47 multiple myeloma cell lines against the NCATS MIPE library collection: Karpas620_DSMZ cell viability assay (AID 1918959); also: nearly all actives have a fitted effect of over 30% in size
# Method in brief: as §1
# [7] = Quantitative High-Throughput drug screen in 47 multiple myeloma cell lines against the NCATS MIPE library collection: KMM1_JCRB cell viability assay (AID 1918960); also: nearly all actives have a fitted effect of over 30% in size
# Method in brief: as §3
# [8] = Quantitative High-Throughput drug screen in 47 multiple myeloma cell lines against the NCATS MIPE library collection: JIM3_ECACC cell viability assay (AID 1918963; also: nearly all actives have a fitted effect of over 35% in size)
# Method in brief: as §1
# [9] = Quantitative High-Throughput drug screen in 47 multiple myeloma cell lines against the NCATS MIPE library collection: H1112_PLB cell viability assay (AID 1918967; also: nearly all actives have a fitted effect of over 30% in size)
# Method in brief: as §2
# [10] = Quantitative High-Throughput drug screen in 47 multiple myeloma cell lines against the NCATS MIPE library collection: KMS27_JCRB cell viability assay (AID 1918970); also: nearly all actives have a fitted effect of over 30% in size
# Method in brief: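 CellTiter-Glo luminescence after 48 h drug exposure at 37 °C; 500 cells/well, 1536-well format, pin-tool compound addition; DMSO = 100%, media-only = 0% viability.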
# [11] = Quantitative High-Throughput drug screen in 47 multiple myeloma cell lines against the NCATS MIPE library collection: KMS12BM_JCRB cell viability assay (AID 1918971); also: nearly all actives have a fitted effect of over 35% in size
# Method in brief: as §2
# [12] = Quantitative High-Throughput drug screen in 47 multiple myeloma cell lines against the NCATS MIPE library collection: KMS12PE_JCRB cell viability assay (AID 1918972); also: nearly all actives have a fitted effect of over 30% in size
# Method in brief: (§4)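 CellTiter-Glo ATP luminescence gave viability after 48 h compound treatment at 37C of 500 multiple myeloma cells per well. Normalisation used DMSO-only wells as 100% and media-only wells as 0% viability; primary qHTS of approved and investigational drugs.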
# [13] = Quantitative High-Throughput drug screen in 47 multiple myeloma cell lines against the NCATS MIPE library collection: KMS20_JCRB cell viability assay (AID 1918973); also: nearly all actives have a fitted effect of over 45% in size
# Method in brief: as §2
# [14] = Quantitative High-Throughput drug screen in 47 multiple myeloma cell lines against the NCATS MIPE library collection: AMO1_DSMZ cell viability assay (AID 1918927; also: nearly all actives have a fitted effect of over 30% in size)
# Method in brief: as §2
# [15] = Quantitative High-Throughput drug screen in 47 multiple myeloma cell lines against the NCATS MIPE library collection: JIM1_ECACC cell viability assay (AID 1918964)
# Method in brief: as §2
# [16] = Quantitative High-Throughput drug screen in 47 multiple myeloma cell lines against the NCATS MIPE library collection: INA6_PLB cell viability assay (AID 1918965; also: nearly all actives have a fitted effect of over 55% in size)
# Method in brief: as §4
# [17] = Quantitative High-Throughput drug screen in 47 multiple myeloma cell lines against the NCATS MIPE library collection: Karpas25_ECACC cell viability assay (AID 1918968; also: nearly all actives have a fitted effect of over 35% in size)
# Method in brief: as §2
# [18] = Quantitative High-Throughput drug screen in 47 multiple myeloma cell lines against the NCATS MIPE library collection: Karpas417_ECACC cell viability assay (AID 1918961); conditions: Karpas417 myeloma viability, CellTiter-Glo ATP luminescence, 48 h; viability (% of DMSO): at 45.8 µM (top of the series)
# Method in brief: as §4
# [19] = Quantitative High-Throughput drug screen in 47 multiple myeloma cell lines against the NCATS MIPE library collection: KHM11_PLB cell viability assay (AID 1918962); also: nearly all actives have a fitted effect of over 35% in size
# Method in brief: as §1
# [20] = Quantitative High-Throughput drug screen in 47 multiple myeloma cell lines against the NCATS MIPE library collection: JJN3_DSMZ cell viability assay (AID 1918966; also: nearly all actives have a fitted effect of over 50% in size)
# Method in brief: as §2
# Potency is read from the fitted curve at half-maximal effect.
smiles,measurement,setting,value
O=C(CCc1ccc(O)cc1)c1c(O)cc(O)cc1O[C@@H]1O[C@H](CO)[C@H](O)[C@H](O)[C@H]1O,Potency,[1],inactive
same,Potency,[2],inactive
same,Potency,[3],inactive
same,Potency,[4],inactive
same,Potency,[5],inactive
same,Potency,[6],inactive
same,Potency,[7],inactive
same,Potency,[8],inactive
same,Potency,[9],inactive
same,Potency,[10],inactive
same,Potency,[11],inactive
same,Potency,[12],inactive
same,Potency,[13],inactive
CCCCCCCCCCCC1=C(O)C(=O)C=C(O)C1=O,Potency,[1],20.9 µM (active)
same,Potency,[2],3.32 µM (active)
same,Potency,[14],3.32 µM (active)
same,Potency,[4],11.8 µM (active)
same,Potency,[5],1.66 µM (active)
same,Potency,[6],0.264 µM (active)
same,Potency,[7],2.96 µM (active)
same,Potency,[8],4.69 µM (active)
same,Potency,[15],0.59 µM (active)
same,Potency,[16],2.64 µM (active)
same,Potency,[17],2.96 µM (active)
same,Potency,[10],0.187 µM (active)
same,Potency,[11],23.5 µM (active)
same,Potency,[12],1.18 µM (active)
CO[C@H]1C(=O)[C@]2(C)[C@@H](OC)C[C@H]3OC[C@@]3(OC(C)=O)[C@H]2[C@H](OC(=O)c2ccccc2)[C@]2(O)C[C@H](OC(=O)[C@H](O)[C@@H](NC(=O)OC(C)(C)C)c3ccccc3)C(C)=C1C2(C)C,Potency,[1],inactive
same,Potency,[2],inactive
same,Potency,[3],inactive
same,Potency,[7],inactive
same,Potency,[8],inactive
same,Potency,[16],inactive
same,Potency,[17],inactive
same,Potency,[11],inactive
same,Potency,[12],inactive
same,Potency,[13],inactive
Cc1[nH]c(C=C2C(=O)Nc3ccc(S(=O)(=O)Cc4c(Cl)cccc4Cl)cc32)c(C)c1C(=O)N1CCC[C@H]1CN1CCCC1,Potency,[1],23.5 µM (active)
same,Potency,[2],5.9 µM (active)
same,Potency,[14],26.4 µM (active)
same,Potency,[4],23.5 µM (active)
same,Potency,[5],9.35 µM (active)
same,Potency,[7],18.7 µM (active)
same,Potency,[18],1.48 µM (active)
same,Potency,[19],8.33 µM (active)
same,Potency,[8],18.7 µM (active)
same,Potency,[15],7.43 µM (active)
same,Potency,[16],3.32 µM (active)
same,Potency,[9],14.8 µM (active)
same,Potency,[10],2.64 µM (active)
same,Potency,[11],23.5 µM (active)
same,Potency,[12],2.64 µM (active)
same,Potency,[13],0.743 µM (active)
CCNc1cc(NC2CCC(O)CC2)nc(Nc2ccc3c(ccn3Cc3ccccc3)c2)n1 (stereo not given),Potency,[1],26.4 µM (active)
same,Potency,[2],18.7 µM (active)
same,Potency,[3],18.7 µM (active)
same,Potency,[8],20.9 µM (active)
same,Potency,[16],16.6 µM (active)
same,Potency,[9],18.7 µM (active)
same,Potency,[17],18.7 µM (active)
same,Potency,[10],16.6 µM (active)
same,Potency,[13],37.2 µM (active)
NC[C@@H]1O[C@@H](O[C@H]2[C@@H](O)[C@H](O[C@@H]3[C@@H](O)[C@@H](N)C[C@H](N)[C@H]3O[C@H]3O[C@H](CN)[C@@H](O)[C@@H](O)[C@H]3N)O[C@H]2CO)[C@H](N)[C@@H](O)[C@@H]1O,Potency,[1],inactive
same,Potency,[2],inactive
same,Potency,[3],inactive
same,Potency,[14],inactive
same,Potency,[6],inactive
same,Potency,[7],inactive
same,Potency,[19],inactive
same,Potency,[8],inactive
same,Potency,[15],inactive
same,Potency,[16],inactive
same,Potency,[20],inactive
same,Potency,[9],inactive
same,Potency,[17],inactive
same,Potency,[10],inactive
same,Potency,[12],inactive
Cc1c(NC(=O)c2ccc(C(C)(C)C)cc2)cccc1-c1cn(C)c(=O)c(Nc2ccc(C(=O)N3CCOCC3)cc2)n1,Potency,[1],23.5 µM (active)
same,Potency,[2],23.5 µM (active)
same,Potency,[3],18.7 µM (active)
same,Potency,[6],9.35 µM (active)
same,Potency,[7],6.62 µM (active)
same,Potency,[19],inactive
same,Potency,[8],13.2 µM (active)
same,Potency,[16],23.5 µM (active)
same,Potency,[20],14.8 µM (active)
same,Potency,[17],16.6 µM (active)
same,Potency,[11],23.5 µM (active)
same,Potency,[12],5.26 µM (active)
O=C(N[C@@H](c1ccccc1)[C@@H]1CCCCN1)c1cccc(C(F)(F)F)c1Cl,Potency,[1],inactive
same,Potency,[2],14.8 µM (active)
same,Potency,[3],18.7 µM (active)
same,Potency,[6],inactive
same,Potency,[7],inactive
same,Potency,[8],inactive
same,Potency,[15],inactive
same,Potency,[16],inactive
same,Potency,[20],inactive
same,Potency,[9],14.8 µM (active)
same,Potency,[17],inactive
same,Potency,[11],7.43 µM (active)
same,Potency,[12],23.5 µM (active)
CC(C)OC(=O)CCCC=CC[C@@H]1[C@H](C=C[C@@H](O)COc2cccc(C(F)(F)F)c2)[C@H](O)C[C@@H]1O,Potency,[1],29.6 µM (active)
same,Potency,[2],14.8 µM (active)
same,Potency,[14],inactive
same,Potency,[4],20.9 µM (active)
same,Potency,[6],inactive
same,Potency,[7],inactive
same,Potency,[19],23.5 µM (active)
same,Potency,[8],20.9 µM (active)
same,Potency,[15],inactive
same,Potency,[16],11.8 µM (active)
same,Potency,[9],18.7 µM (active)
same,Potency,[17],16.6 µM (active)
same,Potency,[12],inactive
CCOC(=O)O[C@]1(C(=O)OCCl)CC[C@@H]2[C@H]3CCC4=CC(=O)C=C[C@]4(C)[C@@H]3[C@@H](O)C[C@@]21C,Potency,[1],inactive
same,Potency,[2],inactive
same,Potency,[3],inactive
same,Potency,[14],inactive
same,Potency,[6],inactive
same,viability (% of DMSO),[18],78.2% (active)
same,Potency,[19],inactive
same,Potency,[8],inactive
same,Potency,[16],inactive
same,Potency,[17],0.526 µM (active)
same,Potency,[10],inactive
same,Potency,[12],inactive
CNC(=O)c1ccc2cc(C3(O)CCn4cncc43)ccc2c1 (stereo not given),Potency,[1],inactive
same,Potency,[2],inactive
same,Potency,[3],inactive
same,Potency,[4],inactive
same,Potency,[5],inactive
same,Potency,[7],inactive
same,Potency,[19],inactive
same,Potency,[8],inactive
same,Potency,[15],inactive
same,Potency,[9],inactive
same,Potency,[11],inactive
same,Potency,[12],inactive
same,Potency,[13],inactive
CCc1ccc(C=C2SC(=S)NC2=O)cc1,Potency,[1],inactive
same,Potency,[2],inactive
same,Potency,[3],inactive
same,Potency,[19],inactive
same,Potency,[15],inactive
same,Potency,[16],2.35 µM (active)
N[C@H](CSC(c1ccccc1)(c1ccccc1)c1ccccc1)C(=O)O,Potency,[1],5.26 µM (active)
same,Potency,[2],7.43 µM (active)
same,Potency,[3],18.7 µM (active)
same,Potency,[14],23.5 µM (active)
same,Potency,[8],10.5 µM (active)
same,Potency,[15],14.8 µM (active)
same,Potency,[16],7.43 µM (active)
same,Potency,[17],11.8 µM (active)
same,Potency,[10],18.7 µM (active)
